The values below come from PubChem BioAssay (NCATS).

Values joined by “and” are separate entries in the source; they are usually repeats but may differ in a detail not shown here. Identical values can stand only once. Inconclusive results are not listed. Active and inactive are the calls of the source. Unless noted, calls follow the shape of the dose curve; as a rule, active = well fitted curve in the direction sought with a large enough effect; inconclusive = small, poorly fitted or top-dose-only effect, or another doubt; inactive = no such curve, though single readings can be large; an effect the other way counts as inactive or inconclusive.

The target of experiment [1] is Cytochrome P450 3A4 (Homo sapiens) (UniProt P08684). As to the kind of experiment: qHTS Assay for Inhibitors and Substrates of Cytochrome P450 3A4 (AID 884). Also: potency is read from the fitted curve at half-maximal effect; nearly all actives have a fitted effect of over 50% in size. Summed up:
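Luminescent readout of luciferin produced by CYP3A4 (20 nM) dealkylation of Luciferin-PPXE, 25 uM (its KM). NADPH-driven reaction ran 60 min at RT after 10 min compound preincubation; data scaled to 57 uM ketoconazole as 100% inhibition.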
Background: qHTS replaces the single test concentration by a dilution series.

Experiment [2] shares this target. The experiment is described as follows: qHTS Assay for Activators of Cytochrome P450 3A4 (AID 885). Also: nearly all actives have a fitted effect of over 65% in size. Summed up:
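Using 20nM recombinant human CYP3A4 in potassium phosphate (200mM), substrate Luciferin-PPXE at 25uM, luminescent luciferin detection followed a 60-min RT NADPH reaction; data scaled to 57 uM ketoconazole.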

Experiment [3] deals with Pyruvate kinase (Leishmania mexicana) (UniProt Q27686). As to the kind of experiment: qHTS Validation Assay for Inhibitors of Leishmania Mexicana Pyruvate Kinase (AID 945). The method in brief:
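qHTS eight-point titrations against 0.2 nM LmPYK (E451W) in imidazole buffer pH 7.2 with 0.5 mM PEP, 0.1 mM ADP; 1 h, room temperature. Readout: PKLight luminescence, normalized to neutral DMSO wells.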

In experiment [4] the target is Alpha-galactosidase (Coffea arabica) (UniProt Q42656). The experiment is described as follows: Counterscreen for Glucocerebrosidase Inhibitors: qHTS Assay for Coffee Bean alpha-Galactosidase at pH 4.5 (AID 957). Also: series mostly up to about 77 µM. The method in brief:
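Quantitative HTS of compounds (0.7 nM to 77 uM) against coffee bean alpha-galactosidase at pH 4.5, measuring 4-methylumbelliferone fluorescence released from 80 uM substrate.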

Experiment [5] shares this target. The experiment is described as follows: Counterscreen for Glucocerebrosidase Inhibitors: qHTS Assay for Coffee Bean alpha-Galactosidase at pH 5.9 (AID 998). Summed up: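 In 50 mM citric acid pH 5.9 with 0.005% Tween-20, coffee bean enzyme hydrolyses 80 uM 4-MU alpha-D-galactopyranoside over 20 min at RT. Activity is normalized to controls; AC50 comes from Hill-modelled concentration-response data.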

Experiment [6] has as its target Endonuclease 4 (Escherichia coli (strain K12)) (UniProt P0A6C1). As to the kind of experiment: Counterscreen for APE1 Inhibitors: qHTS Validation Assay for Inhibitors of Endonuclease IV (AID 1708). The method in brief:
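Measured as reaction progress, the fluorescence gain between first and third kinetic reads after adding 50 nM TAMRA/BHQ-2 THF duplex to 2 nM enzyme preincubated 15 min with compound; 2 mM MgCl2, pH 7.5.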
A general note: The purpose of a counterscreen is to sort out artefacts and off-target activity.

Experiment [7] is described as follows: qHTS for differential inhibitors of proliferation of Plasmodium falciparum line 7G8 (AID 1815).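 Also: potency is read from the fitted curve at half-maximal effect; parasite growth measured after three days of incubation.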
Experiment [8] can be described thus: qHTS for differential inhibitors of proliferation of Plasmodium falciparum line GB4 (AID 1816).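 Also: potency is read from the fitted curve at half-maximal effect; parasite growth measured after 72 h incubation.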 As to conditions: Potency: Plasmodium falciparum GB4 proliferation inhibition.
Experiment [9] can be described thus: qHTS for differential inhibitors of proliferation of Plasmodium falciparum line 3D7 (AID 1876). Also: potency is read from the fitted curve at half-maximal effect.
Experiment [10] in a line: qHTS for differential inhibitors of proliferation of Plasmodium falciparum line D10 (AID 1877).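 Also: potency is read from the fitted curve at half-maximal effect; parasites grown with compound for 72 h before DNA staining.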
The nature of experiment [11]: qHTS for differential inhibitors of proliferation of Plasmodium falciparum line Dd2 (AID 1882). Also: potency is read from the fitted curve at half-maximal effect; nearly all actives have a fitted effect of over 65% in size. Particulars: Potency: Plasmodium falciparum Dd2 proliferation inhibition. The method in brief:
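RBC culture, 0.3% parasitemia / 2.5% Hct final; cpd added by pin tool in DMSO; 72 h, 37 C, 5% CO2; lysis buffer + SYBR Green I, o/n RT dark; FI 485/535; norm. to artemisinin 0.29 uM and DMSO.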

Experiment [12] is described as follows: qHTS for differential inhibitors of proliferation of Plasmodium falciparum line W2 (AID 1883).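 Also: potency is read from the fitted curve at half-maximal effect; parasites grown with compound for 72 h before lysis and staining.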 Particulars: Potency: Plasmodium falciparum W2 proliferation inhibition.
The nature of experiment [13]: qHTS for differential inhibitors of proliferation of Plasmodium falciparum line HB3 (AID 1886).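 Also: potency is read from the fitted curve at half-maximal effect; parasites grown with compound for 72 h before SYBR Green readout.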 Particulars: Potency: Plasmodium falciparum HB3 proliferation inhibition.
Experiment [14] addresses ATP-dependent DNA helicase Q1 (Homo sapiens) (UniProt P46063). As to the kind of experiment: qHTS Validation Assay for Inhibitors of RecQ-Like Dna Helicase 1 (RECQ1) (AID 2353). Also: potency is read from the fitted curve at half-maximal effect. The method in brief:
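RECQ1T1 50 nM; forked duplex (20 bp + 30-nt ss tails) 200 nM, ATP 2 mM final; pH 8.0, 2 mM MgCl2, 2.5 ug/ml poly(dI-dC); 15 min compound preincubation; discontinuous kinetic read over 2 h at RT.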

Experiment [15] is described as follows: Validation screen for inhibitors of Lassa infection (AID 463096; calls by dose curve).
Experiment [16] concerns the target DNA polymerase III PolC-type (Bacillus subtilis (strain 168)) (UniProt P13267). The experiment is described as follows: qHTS Validation Assay for the Inhibitors of DNA Replication in Gram-Positive Bacteria (AID 485295). Also: potency is read from the fitted curve at half-maximal effect. Summed up: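 PicoGreen fluorescence (ex 480–485/em 535–540 nm) reports dsDNA synthesized on ssM13Gori template with dNTPs/NTPs. Enzyme: holoenzyme rebuilt from purified PolC, beta subunit, SSB and primase. Compound preincubated before substrate addition; RT throughout.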

Experiment [17] is described as follows: Quantitative high throughput screen for delayed death inhibitors of the malarial parasite plastid, 96 hour incubation (AID 488745). Also: potency is read from the fitted curve at half-maximal effect; nearly all actives have a fitted effect of over 70% in size. Summed up: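 Two-generation (96 h) exposure of luciferase-reporter P. falciparum in erythrocytes, 2% hematocrit, 0.1% parasitemia final, 37 C, 5% CO2, RPMI 1640 with 0.5% Albumax. Growth inhibition scored by reduced luminescence.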

Experiment [18] deals with Flap endonuclease 1 (Homo sapiens) (UniProt P39748). As to the kind of experiment: qHTS Validation Assay for the Inhibitors of Human Flap endonuclease 1 (FEN1) (AID 488816). Also: potency is read from the fitted curve at half-maximal effect. Summed up: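 Steps: add FEN1 (10 nM reagent) or buffer only; pin compounds; hold 15 min at room temperature; start with substrate, 50 nM final; read at 0 and 15 min; correct, normalize and fit a four-parameter Hill curve.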

Experiment [19] deals with M-phase phosphoprotein 8 (Homo sapiens) (UniProt Q99549). As to the kind of experiment: qHTS Validation Assay for Inhibitors for MPP8 Chromodomain Interactions with Methylated Histone Tails (AID 488949). Also: potency is read from the fitted curve at half-maximal effect; nearly all actives have a fitted effect of over 55% in size. Summed up: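 AlphaScreen read-out: streptavidin donor and nickel chelate acceptor beads (final 10 ug/mL), 30 min in the dark at RT. Complex of 50 nM MPP8 and 50 nM b-H3(1-18)K9me3 peptide had been exposed to compounds for 30 min beforehand.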

The target of experiment [20] is Chromobox protein homolog 1 (Homo sapiens) (UniProt P83916). The experiment is described as follows: qHTS Validation Assay for Inhibitors of HP1-beta Chromodomain Interactions with Methylated Histone Tails (AID 488953). Also: potency is read from the fitted curve at half-maximal effect; nearly all actives have a fitted effect of over 50% in size. Summed up:
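Compounds pinned into a preassembled complex of HP1-beta and trimethyl-K9 histone H3(1-18) biotin peptide (50 nM each; PBS pH 7.4, 0.01% Tween-20). After 30 min, bead-based AlphaScreen detection followed.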

The target in experiment [21] is Peptidyl-prolyl cis-trans isomerase NIMA-interacting 1 (Homo sapiens) (UniProt Q13526). The experiment is described as follows: qHTS Validation Assay to Find Inhibitors of Pin1 (AID 504536; active = well fitted inhibition curve with a large enough effect in the polarisation, with a control signal flat, not every such curve was filed as active; the % refers to the polarisation; also: potency is read from the fitted curve at half-maximal effect). Summed up: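 Fluorescence polarization competition: compounds (titration) displace HiFluor-488-labeled Pin1-1b peptide from Pin1 (0.3 uM final) in pH 7.5 HEPES buffer with DTT, 10 min at room temperature; %Activity normalized to no-enzyme wells, curves fitted.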

Experiment [22] addresses Phosphoglycerate kinase, glycosomal (Trypanosoma brucei brucei) (UniProt P07378). The experiment is described as follows: qHTS Validation Assay to Find Inhibitors of Phosphoglycerate Kinase (AID 504547). Also: potency is read from the fitted curve at half-maximal effect. Summed up:
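In TEA buffer (100mM, pH 7.6) containing 5mM MgCl2 and 0.01% Tween-20, the GAPDH-coupled PGK reaction proceeded for 60 minutes at room temperature before a single luminescence reading using Kinase-Glo Plus.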

A short description of experiment [23]: Inducers of the Endoplasmic Reticulum Stress Response (ERSR) in human glioma: Validation (AID 504836). The method in brief:
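Stably transfected U87-MG human glioma cells carrying a GRP78-based luminescent sensor were seeded at 1000 cells/well, pin-dosed with compounds and incubated 16 h. Luciferase reagent was then added, and end-point luminescence was read after 10 min at room temperature.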

The target of experiment [24] is Hexokinase-4 (Homo sapiens) + Glucokinase regulatory protein (Homo sapiens) (UniProt P35557+Q14397). As to the kind of experiment: qHTS assay for inhibitors of recombinant human GCK-GKRP interaction: Diaphorase-coupled assay (AID 743205). Summed up: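 Resorufin fluorescence (525/590 nm), read each minute over 30 min, reports GCK activity coupled via G6PDH and diaphorase. Reaction: 10 nM GST-GCK, 10 nM FLAG-GKRP, 5 mM glucose, 0.4 mM ATP, 0.15 mM NADP+, 0.1 mM resazurin.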

Experiment [25] in a line: qHTS for Inhibitors of the Functional Ribonucleoprotein Complex (vRNP) of Lassa (LASV) Arenavirus: LASV Primary Screen - GLuc reporter signal (AID 1347082; calls by dose curve; tested in HEK293 reporter line; also: series mostly up to about 57 µM; nearly all actives have a fitted effect of over 60% in size).
A short description of experiment [26]: qHTS for Inhibitors of the Functional Ribonucleoprotein Complex (vRNP) of Lassa (LASV) Arenavirus: Viability assay - alamar blue signal for LASV Primary Screen (AID 1347083; calls by dose curve; tested in HEK293 reporter line; also: series mostly up to about 57 µM; nearly all actives have a fitted effect of over 80% in size).
Experiment [27] is described as follows: qHTS for Inhibitors of the Functional Ribonucleoprotein Complex (vRNP) of Lymphocytic Choriomeningitis Arenaviruses (LCMV): Viability assay - alamar blue signal for LCMV Primary Screen (AID 1347085; calls by dose curve; tested in HEK293 reporter line; also: series mostly up to about 57 µM; nearly all actives have a fitted effect of over 80% in size).
Experiment [28] has as its target Nucleoprotein (Lymphocytic choriomeningitis virus (strain Armstrong)) (UniProt P09992). The experiment is described as follows: qHTS for Inhibitors of the Functional Ribonucleoprotein Complex (vRNP) of Lymphocytic Choriomeningitis Arenaviruses (LCMV): LCMV Primary Screen - GLuc reporter signal (AID 1347086; calls by dose curve; also: series mostly up to about 57 µM; nearly all actives have a fitted effect of over 70% in size).
In experiment [29] the target is Arylsulfatase A (Homo sapiens) (UniProt P15289). As to the kind of experiment: qHTS screen for enhancers of Arylsulfatase A (ASA1): LOPAC Validation Assay (AID 720538). Summed up: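 Read-out: fluorescence at Ex=525/Em=598 nm after 1N NaOH final stop. Patient fibroblasts carrying ASA-I179S had 48h compound exposure, then 14h room-temperature pNCS hydrolysis (0.5mM final) in lysis buffer. Signal increase = enhanced activity.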

A short description of experiment [30]: KB-8-5-11 P-gp reporter qHTS against the NCATS DSHEA and TCM libraries (AID 1919977). The method in brief:
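CellTiter-Glo luminescence after ~72 h exposure at 37C gave viability of KB-8-5-11 cells, the P-gp-overexpressing subline. Substances were titrated; colchicine was omitted from assay medium.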

Alpha-galactosidase (Coffea arabica), sequence (Q42656 whole entry, looked up): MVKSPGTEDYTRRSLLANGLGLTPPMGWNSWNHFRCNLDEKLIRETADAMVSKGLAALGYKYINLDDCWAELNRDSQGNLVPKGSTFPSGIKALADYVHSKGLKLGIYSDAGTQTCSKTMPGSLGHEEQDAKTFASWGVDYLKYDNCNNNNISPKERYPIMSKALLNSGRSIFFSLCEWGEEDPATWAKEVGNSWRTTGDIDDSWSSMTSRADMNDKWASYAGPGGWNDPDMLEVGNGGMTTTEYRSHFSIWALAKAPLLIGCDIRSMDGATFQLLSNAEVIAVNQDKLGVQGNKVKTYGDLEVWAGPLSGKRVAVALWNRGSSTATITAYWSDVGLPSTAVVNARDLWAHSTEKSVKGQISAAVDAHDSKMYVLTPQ
Nucleoprotein (Lymphocytic choriomeningitis virus (strain Armstrong)), sequence (P09992 whole entry, looked up): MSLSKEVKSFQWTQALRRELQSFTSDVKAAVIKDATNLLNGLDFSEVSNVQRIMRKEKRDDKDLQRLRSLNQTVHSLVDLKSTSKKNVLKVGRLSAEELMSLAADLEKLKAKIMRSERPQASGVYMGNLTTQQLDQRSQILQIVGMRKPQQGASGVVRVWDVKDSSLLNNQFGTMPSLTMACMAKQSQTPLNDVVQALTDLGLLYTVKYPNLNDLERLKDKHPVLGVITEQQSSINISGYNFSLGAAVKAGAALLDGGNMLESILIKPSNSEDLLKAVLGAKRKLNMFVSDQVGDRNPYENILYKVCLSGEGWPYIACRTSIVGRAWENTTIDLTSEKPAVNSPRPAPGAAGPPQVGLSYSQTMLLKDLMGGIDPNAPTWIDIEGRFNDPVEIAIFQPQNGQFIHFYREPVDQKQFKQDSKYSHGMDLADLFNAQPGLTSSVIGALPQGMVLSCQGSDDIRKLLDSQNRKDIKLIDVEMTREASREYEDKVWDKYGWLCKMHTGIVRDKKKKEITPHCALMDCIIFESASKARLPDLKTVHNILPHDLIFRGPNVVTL
Cytochrome P450 3A4 (Homo sapiens), sequence (P08684 whole entry, looked up): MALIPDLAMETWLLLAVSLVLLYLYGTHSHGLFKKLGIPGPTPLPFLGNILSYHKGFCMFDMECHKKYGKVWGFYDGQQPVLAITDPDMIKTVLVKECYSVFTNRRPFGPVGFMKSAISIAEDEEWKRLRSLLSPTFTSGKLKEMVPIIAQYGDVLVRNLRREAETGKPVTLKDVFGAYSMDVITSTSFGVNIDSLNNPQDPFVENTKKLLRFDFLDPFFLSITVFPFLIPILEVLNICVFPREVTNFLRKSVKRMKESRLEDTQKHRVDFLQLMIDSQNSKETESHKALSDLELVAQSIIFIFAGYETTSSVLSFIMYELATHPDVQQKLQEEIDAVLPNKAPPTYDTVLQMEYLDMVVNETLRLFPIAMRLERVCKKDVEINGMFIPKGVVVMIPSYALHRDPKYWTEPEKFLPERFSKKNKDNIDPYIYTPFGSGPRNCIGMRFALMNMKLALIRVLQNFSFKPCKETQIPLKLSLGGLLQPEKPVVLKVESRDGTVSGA
Chromobox protein homolog 1 (Homo sapiens), sequence (P83916 whole entry, looked up): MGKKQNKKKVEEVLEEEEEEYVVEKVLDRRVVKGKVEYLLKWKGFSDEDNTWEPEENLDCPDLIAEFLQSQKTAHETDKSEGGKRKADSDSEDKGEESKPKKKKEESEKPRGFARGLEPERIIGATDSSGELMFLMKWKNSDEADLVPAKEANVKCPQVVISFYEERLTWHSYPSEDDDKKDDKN
M-phase phosphoprotein 8 (Homo sapiens), sequence (Q99549 whole entry, looked up): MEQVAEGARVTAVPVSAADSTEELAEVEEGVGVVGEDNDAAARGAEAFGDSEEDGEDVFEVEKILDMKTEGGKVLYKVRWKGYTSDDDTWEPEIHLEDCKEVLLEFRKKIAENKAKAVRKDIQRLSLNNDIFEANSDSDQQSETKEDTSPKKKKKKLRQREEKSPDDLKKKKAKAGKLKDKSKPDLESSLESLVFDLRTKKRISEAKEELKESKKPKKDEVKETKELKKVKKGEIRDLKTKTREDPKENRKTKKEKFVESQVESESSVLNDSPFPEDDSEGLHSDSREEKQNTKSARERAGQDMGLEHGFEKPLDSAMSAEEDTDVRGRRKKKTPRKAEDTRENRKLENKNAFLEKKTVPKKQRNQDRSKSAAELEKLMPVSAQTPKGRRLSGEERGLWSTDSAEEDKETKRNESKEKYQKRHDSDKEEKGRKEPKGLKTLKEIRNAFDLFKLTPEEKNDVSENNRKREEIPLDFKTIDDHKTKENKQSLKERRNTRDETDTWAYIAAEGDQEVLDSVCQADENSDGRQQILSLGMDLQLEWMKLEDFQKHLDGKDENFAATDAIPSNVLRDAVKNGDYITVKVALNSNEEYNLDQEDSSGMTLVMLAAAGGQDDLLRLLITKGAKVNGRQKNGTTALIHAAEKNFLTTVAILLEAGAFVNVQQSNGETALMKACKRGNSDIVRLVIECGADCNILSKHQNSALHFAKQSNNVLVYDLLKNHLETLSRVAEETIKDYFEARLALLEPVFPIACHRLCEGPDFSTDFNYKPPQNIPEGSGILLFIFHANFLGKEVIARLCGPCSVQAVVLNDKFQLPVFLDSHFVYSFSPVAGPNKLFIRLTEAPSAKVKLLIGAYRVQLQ
Pyruvate kinase (Leishmania mexicana), sequence (Q27686 2-499 E452W): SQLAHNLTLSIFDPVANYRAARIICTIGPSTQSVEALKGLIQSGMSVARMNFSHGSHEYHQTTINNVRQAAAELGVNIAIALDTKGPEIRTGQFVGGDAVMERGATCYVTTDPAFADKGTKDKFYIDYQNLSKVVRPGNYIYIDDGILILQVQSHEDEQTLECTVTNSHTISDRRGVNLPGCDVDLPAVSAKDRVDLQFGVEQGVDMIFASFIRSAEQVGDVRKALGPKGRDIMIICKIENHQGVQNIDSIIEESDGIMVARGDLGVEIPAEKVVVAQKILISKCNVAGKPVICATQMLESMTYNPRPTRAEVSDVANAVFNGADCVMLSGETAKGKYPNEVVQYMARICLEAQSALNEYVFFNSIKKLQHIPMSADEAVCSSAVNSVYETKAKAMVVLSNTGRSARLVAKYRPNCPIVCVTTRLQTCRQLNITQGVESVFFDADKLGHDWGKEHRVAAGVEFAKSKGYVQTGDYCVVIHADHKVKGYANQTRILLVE
Peptidyl-prolyl cis-trans isomerase NIMA-interacting 1 (Homo sapiens), sequence (Q13526 whole entry, looked up): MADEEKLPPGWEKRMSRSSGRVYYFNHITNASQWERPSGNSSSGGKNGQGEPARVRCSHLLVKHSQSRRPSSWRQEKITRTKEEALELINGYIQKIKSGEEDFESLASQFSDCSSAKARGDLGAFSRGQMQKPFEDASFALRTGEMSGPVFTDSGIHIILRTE
Phosphoglycerate kinase, glycosomal (Trypanosoma brucei brucei), sequence (P07378 whole entry, looked up): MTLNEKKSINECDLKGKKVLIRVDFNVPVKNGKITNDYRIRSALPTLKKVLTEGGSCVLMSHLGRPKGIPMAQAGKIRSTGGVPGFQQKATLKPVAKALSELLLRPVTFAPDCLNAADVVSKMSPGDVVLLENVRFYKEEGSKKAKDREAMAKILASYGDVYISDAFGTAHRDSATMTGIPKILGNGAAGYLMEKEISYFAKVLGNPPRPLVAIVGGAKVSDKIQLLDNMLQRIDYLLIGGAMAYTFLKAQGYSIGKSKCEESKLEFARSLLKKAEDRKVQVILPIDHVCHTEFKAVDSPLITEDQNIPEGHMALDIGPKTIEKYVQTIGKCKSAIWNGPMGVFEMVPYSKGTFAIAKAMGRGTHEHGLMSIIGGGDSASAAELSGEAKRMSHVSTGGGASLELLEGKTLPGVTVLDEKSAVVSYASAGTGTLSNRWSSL
Hexokinase-4 (Homo sapiens) + Glucokinase regulatory protein (Homo sapiens), sequence (P35557 whole entry, looked up): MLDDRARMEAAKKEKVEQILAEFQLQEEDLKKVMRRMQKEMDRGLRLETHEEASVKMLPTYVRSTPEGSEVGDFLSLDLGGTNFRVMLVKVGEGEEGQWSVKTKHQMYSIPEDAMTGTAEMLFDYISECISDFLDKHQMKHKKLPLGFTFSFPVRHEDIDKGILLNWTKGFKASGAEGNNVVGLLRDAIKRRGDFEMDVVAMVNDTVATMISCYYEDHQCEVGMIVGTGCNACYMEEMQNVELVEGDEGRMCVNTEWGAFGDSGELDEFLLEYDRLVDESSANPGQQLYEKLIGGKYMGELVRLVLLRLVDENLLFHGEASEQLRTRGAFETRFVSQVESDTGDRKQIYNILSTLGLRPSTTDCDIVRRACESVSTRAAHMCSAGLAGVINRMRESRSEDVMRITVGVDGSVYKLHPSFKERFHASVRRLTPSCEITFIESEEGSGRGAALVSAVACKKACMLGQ
Hexokinase-4 (Homo sapiens) + Glucokinase regulatory protein (Homo sapiens), sequence (Q14397 whole entry, looked up): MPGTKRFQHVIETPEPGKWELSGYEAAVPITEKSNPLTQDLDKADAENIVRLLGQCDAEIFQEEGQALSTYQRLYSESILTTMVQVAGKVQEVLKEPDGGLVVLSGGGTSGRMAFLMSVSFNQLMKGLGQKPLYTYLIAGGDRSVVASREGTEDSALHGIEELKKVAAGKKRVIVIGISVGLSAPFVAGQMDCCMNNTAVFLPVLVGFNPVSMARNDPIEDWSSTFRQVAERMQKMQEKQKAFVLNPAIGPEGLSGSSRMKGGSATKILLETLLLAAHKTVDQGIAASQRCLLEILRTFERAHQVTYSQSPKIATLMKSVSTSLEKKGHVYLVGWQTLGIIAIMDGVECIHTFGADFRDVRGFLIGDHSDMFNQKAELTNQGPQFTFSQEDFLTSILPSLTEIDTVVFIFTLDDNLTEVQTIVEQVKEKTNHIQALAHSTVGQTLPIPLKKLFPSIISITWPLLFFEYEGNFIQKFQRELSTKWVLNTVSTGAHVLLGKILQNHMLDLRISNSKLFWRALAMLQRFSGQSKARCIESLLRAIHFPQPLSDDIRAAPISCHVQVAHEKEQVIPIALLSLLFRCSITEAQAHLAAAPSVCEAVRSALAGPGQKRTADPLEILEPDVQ

As for `N#C/C(=C\c1ccc(O)c(O)c1)C(=O)NCCCNC(=O)/C(C#N)=C/c1ccc(O)c(O)c1`, the Potency in [1] is 2000 nM (active); in experiment [7], 2820 nM (active); in experiment [8], 2240 nM (active); in experiment [9], 2240 nM (active); in experiment [10], 2240 nM (active); in [11], 3160 nM (active). Moreover, the Potency in experiment [12] is 2240 nM (active); in experiment [13] it was 2000 nM (active); in experiment [14], 447 nM (active); in [16] it was 21200 nM (active); in experiment [17] it was 8280 nM (active); in experiment [18], 670 nM (active). Also, the Potency in experiment [19] was 316 nM (active) and 2.12 µM (active); in [20] it was 3770 nM (active); in experiment [21], 849 nM (active); in [22], 1900 nM (active). In addition, the Potency result in experiment [2], in experiment [15], in experiment [25], in [26], in experiment [27] and in experiment [28] was “inactive” in each case. Also, the call in [3], in experiment [4], in experiment [5], in experiment [6], in experiment [23] and in experiment [24] was inactive.
`NO`: the result in experiment [4] and in [5] was inactive. For the same compound, the Potency in [9] was 12600 nM (active); in experiment [20] it was 6 nM (active). Besides, the Potency entry in experiment [15], in experiment [29], in experiment [25], in experiment [26], in experiment [27] and in [28] was “inactive” throughout.
On to `O=C(/C=C/c1ccc(O)c(O)c1)O[C@@H]1C[C@](O)(C(=O)O)C[C@@H](O)[C@H]1O`, for which the Potency entry in experiment [25], in experiment [26], in experiment [27] and in [28] was “inactive” in each case. Moreover, the outcome in experiment [30] was inactive.
For `C=CC(=C)CCC=C(C)C`, the Potency entry in experiment [25], in [26], in experiment [27] and in experiment [28] was “inactive” throughout. In addition, in [30], the compound was called inactive.
